Bioassay records deposited in PubChem BioAssay by The Scripps Research Institute Molecular Screening Center.
CHO-K1 Ca ag: counter-screen for M1 agonists: effect in parental CHO-K1 cells; AID 602248; Fluo-8 calcium fluorescence; scaled to maximal ATP response, vehicle zero; actives 0.48% (n = 360,000); activation, % at 3 µM; in the data active = activation above about 15%;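 note: untransfected CHO-K1 host cells lacking M1 receptor as counterscreen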
CHO-K1 Ca antag: M1 antagonist counterscreen hit in parental CHO-K1 cells; ATP-induced calcium, Fluo-8 fluorescence; inhibition, % at 3 µM; actives 0.6% (n = 360,000); AID 602250;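 active = inhibition above a per-plate cutoff, the plate's mean sample inhibition plus 3 SD, cut at about 24% in these data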
CHRM1 antagonist: blocks human M1 muscarinic receptor; CHO-K1 hM1, Fluo-8 calcium fluorescence, ACh EC80 antagonist; inhibition, % at 3 µM; actives 1.3% (n = 360,000); AID 588852;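 active = percent inhibition above its own plate's cutoff, namely the mean of that plate's compound wells plus 3 SD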;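 note: peak over basal fluorescence ratio during 140 s after agonist addition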
Target sequence (P11229 whole entry, looked up): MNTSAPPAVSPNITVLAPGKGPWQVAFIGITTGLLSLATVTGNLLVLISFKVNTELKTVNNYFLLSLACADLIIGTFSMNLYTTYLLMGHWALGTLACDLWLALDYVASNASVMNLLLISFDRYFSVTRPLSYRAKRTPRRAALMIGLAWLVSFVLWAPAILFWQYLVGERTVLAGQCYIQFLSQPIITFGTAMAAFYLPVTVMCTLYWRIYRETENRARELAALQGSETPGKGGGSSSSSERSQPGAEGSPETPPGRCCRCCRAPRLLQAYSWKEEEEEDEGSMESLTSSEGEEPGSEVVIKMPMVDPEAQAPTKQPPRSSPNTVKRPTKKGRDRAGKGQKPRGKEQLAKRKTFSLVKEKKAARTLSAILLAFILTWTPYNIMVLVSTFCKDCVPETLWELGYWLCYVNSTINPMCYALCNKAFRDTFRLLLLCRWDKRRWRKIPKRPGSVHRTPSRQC
CHRM1 PAM: potentiates human M1 receptor response to acetylcholine. actives 0.088% (n = 360,000). activation, % at 3 µM. CHO-K1 hM1, Fluo-8 calcium fluorescence, ACh EC20; 0% = ACh EC20, 100% = maximal ACh. P11229. AID 588819; in the data active = activation above about 19%, passing the limit was not always enough
M1 PAM parental: nonselective activator or artifact in parental CHO-K1 calcium assay | actives 0.02% (n = 360,000) | ATP EC20, Fluo-8 calcium fluorescence; 0% at ATP EC20, 100% at ATP max | activation, % at 3 µM;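 active = activation above the run cutoff, the mean activation of all test compounds plus 3 SD, cut at about 40% in these data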;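 note: peak over basal fluorescence ratio in a 140 s read after ATP addition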
M1 ag: agonists of human M1 muscarinic receptor; AID 588814; actives 0.33% (n = 360,000); P11229; CHO-K1 hM1, Fluo-8 calcium fluorescence, agonist mode; 0% DMSO, 100% acetylcholine EC100; activation, % at 3 µM;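 active = activation above the run's mean compound activation plus 3 SD, cut at about 16% in these data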;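 note: peak over basal fluorescence ratio within a 140 s kinetic read after compound addition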
Of the large screens only hits and unclear results are named; the others gave an inactive call; ! = not confirmed by another sample. An excerpt weighted towards active compounds, which were near 2.3% of everything screened.

Cc1cc(N2CCCCCC2)nc2ccccc12	CHRM1 antagonist 35
CN(C)C(CNC(=O)c1ccc(S(=O)(=O)Nc2ccccc2F)cc1)c1ccco1 (stereo unspecified)	none
CC1CCN(S(=O)(=O)c2nnc(NC(=O)c3ccccc3Br)s2)CC1	none
Cc1nc2nc(SCC(=O)NCCCN3CCCC(C)C3)nn2c(C)c1Cc1ccccc1Cl (stereo unspecified)	CHRM1 antagonist 63
O=C(Nc1ccccc1Cl)NC1CCCCCCC1	CHO-K1 Ca ag 23.4
COc1cc(NS(=O)(=O)c2ccc(N/C=C\C(=O)c3ccc(F)cc3)cc2)nc(OC)n1	none
COc1ccc(N(C)S(=O)(=O)c2cccc(C(=O)NCC(c3cccs3)N(C)C)c2)cc1 (stereo unspecified)	CHRM1 antagonist 52.3
S=C(Nc1cccc2ccccc12)NN1CCCCCC1	CHRM1 antagonist 41
CCOCCCNC(=O)C1c2ccccc2Oc2ccccc21	none
Cc1cccc(N2C(=O)c3cccc4cccc(c34)C2=O)c1	none
CN1CCN(S(=O)(=O)c2ccc(NC(=O)c3cccc(S(=O)(=O)N4CCCC4)c3)cc2)CC1	CHRM1 antagonist 98
CC(C)CC1C(=O)N(Cc2cn(CC3CCCCC3)nn2)CCS(=O)(=O)N1Cc1ccc(-c2ccncc2)cc1 (stereo unspecified)	M1 ag 19.4
CCOC(=O)c1[nH]c2ccc(Br)cc2c1NC(=O)CCN1CCC(C)CC1	CHRM1 antagonist 31.9
Cc1cccc(C(=O)NCC(=O)OCC(=O)c2cc(C)n(CC3CCCO3)c2C)c1 (stereo unspecified)	CHO-K1 Ca ag 17
CC1(O)c2ccccc2C(=O)N1CCc1ccccc1F (stereo unspecified)	none
O=C(OCc1nc(-c2ccccc2Cl)no1)c1ccco1	none
CCN(CC)CCSc1nc2ccccc2n1Cc1ccccc1	CHRM1 antagonist 90.3
CC1(Cc2ccc(Cl)s2)C(=O)Nc2c(Cl)ccc(Cl)c21 (stereo unspecified)	CHRM1 antagonist 32
CCC(C)(NC=O)C(=O)Nc1c(C)cccc1C (stereo unspecified)	none
O=c1c2cn(Cc3ccccc3)c3ccccc3c-2nn1Cc1ccc(F)cc1Cl	CHRM1 PAM 30.7, M1 ag 20.1
COc1cccc(C(=O)C2CCCN(C/C=C/c3ccccc3OC)C2)c1 (stereo unspecified)	none
CCOC(=O)N1CCN(C(=O)C2CCCCC2)CC1	none
Cn1c(-c2cccc([N+](=O)[O-])c2)cnc1NCc1cccc([N+](=O)[O-])c1	none
Cc1cc(N2CCCCC2)nc2ccccc12	none
CCO[C@@H]1OC(C(=O)N2CCCCCCC2)=C[C@H](c2ccc(C(F)(F)F)cc2)[C@H]1CCCO	none
CCOC(=O)C1CCCN(C(=O)/C(=C/c2ccco2)NC(=O)c2ccccc2)C1 (stereo unspecified)	M1 ag 48
O=C1CC(Sc2nnc(-c3ccccc3)o2)C(=O)N1c1ccccc1 (stereo unspecified)	none
CC1(C(=O)NS(=O)(=O)c2ccccc2Cl)CCN1C(=O)C1(c2ccc(Cl)cc2)CCC1 (stereo unspecified)	CHO-K1 Ca antag 48
CCOC(=O)N1CCC(N2Cc3cccc(C(=O)NCc4ccccn4)c3C2=O)CC1	CHRM1 antagonist 28
CN1CCC(N(C)CC(=O)Nc2ccc3c(c2)OC(F)(F)O3)CC1	CHRM1 antagonist 72
CC1CCCN(CCCCOc2cccc(Br)c2)C1 (stereo unspecified)	CHRM1 antagonist 33
CC1CCCCN1CCNC(=O)c1cc2c(-c3ccccc3F)nn(C)c2s1 (stereo unspecified)	none
O=C(NCC1CCN(S(=O)(=O)c2ccccc2)CC1)Nc1ccc(F)cc1F	none
CC(C)CC1Nc2ncnc(N3CCN(c4ccccn4)CC3)c2N(Cc2ccccc2)C1=O (stereo unspecified)	CHRM1 antagonist 38!
O=C(Nc1ccc(S(=O)(=O)N2CCCCC2)cc1)c1ccccc1Cl	none
C(=C\c1ccccc1)/CN1CCN(C(c2nnnn2-c2ccc3c(c2)OCCO3)C2CC2)CC1 (stereo unspecified)	none
O=C(N1CCOCC1)C1(c2ccc(Cl)cc2)CCCC1	none
COc1ccc(CCNc2oc(Cc3cccc4ccccc34)nc2C#N)cc1OC	none
